# UHRF1 binding = blocks human UHRF1 binding to methylated DNA | inhibition, % at 4.4 µM | hit rate 0.75% among 370,000 | AID 687016 | UHRF1 binding to methylated oligo, TR-FRET; in the data active = inhibition above about 21%;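 note: UHRF1 SRA domain binding a hemimethylated CpG hairpin DNA probe; 0% = median of test compound wells and 100% = reference inhibitor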
# Rin1 Abl inh = inhibitors of human Rin1-Abl protein interaction; TR-FRET Rin1/Abl binding, biochemical; inhibition, % at 7.35 µM; AID 588664; hit rate 0.4% among 360,000; in the data active = inhibition above about 5%, passing the limit was not always enough
# LEDGF integ inh = blocks HIV-1 LEDGF/p75-dependent DNA integration; hit rate 0.64% among 370,000; TR-FRET IN-LEDGF/p75 DNA integration, Eu/Cy5; inhibition, % at 3.7 µM;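 active = inhibition above the screen-wide mean plus 3 SD, cut at about 13% in these data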;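 note: signal is the Cy5 over europium emission ratio at 671 and 618 nm; 0% = plate median of compound wells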
# TCR-CD3 inh = blocks the human TCR-CD3 interaction; TAMRA-labeled TCR probe fluorescence, biochemical; inhibition, % at 9.4 µM; hit rate 0.37% among 360,000; AID 651800; in the data active = inhibition above about 19%;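 note: recombinant mutant TCR 2C K166C tagged with TAMRA read by polarization; 0% = receptor in buffer alone and 100% = receptor with positive control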
# MBD2 inh = MBD2-methylated oligo binding inhibition; AID 686964; Q9UBB5; inhibition, % at 4.4 µM; hit rate 0.31% among 370,000; TR-FRET, MBD2 binding to methylated oligonucleotide; in the data active = inhibition above about 13%
# Rin1 Abl conf = confirmation of inhibitors of human Rin1-Abl interaction | inhibition, % at 7.35 µM | hit rate 49% among 1,300 | TR-FRET Rin1-Abl binding, purified proteins | shares compounds with Rin1 Abl inh; in the data active = inhibition above about 6.5%
# GFP quench-1 = GFP fluorescence interference artifact. shares compounds with Rin1 Abl inh. inhibitors/quenchers counterscreen. inhibition, % at 6.75 µM. hit rate 8.5% among 1,300; in the data active = inhibition above about 6.5%;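 note: ABL1-eGFP fusion protein alone without its partner RIN1-SBP; 0% = protein with vehicle and 100% = wells lacking protein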
# GFP quench DR = quenches GFP in dose response, Rin1-Abl counter-screen; IC50, µM; AID 602182; 230 tested, under 10 active; GFP fluorescence interference/quenching counterscreen; shares compounds with Rin1 Abl inh;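 note: ABL1-eGFP fusion protein alone without its RIN1 binding partner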
# GFP quench-2 = quenches GFP fluorescence in Rin1-Abl counterscreen | IC50, µM | shares compounds with Rin1 Abl inh | 25 tested, under 10 active | GFP fluorescence quenching counterscreen, biochemical
# * hit, by the source's call; · = no result given. This is a sample that favours compounds with a hit; in the whole collection about 2% have one here. Unless noted, the rule behind the calls is not given here.
SMILES,UHRF1 binding,Rin1 Abl inh,LEDGF integ inh,TCR-CD3 inh,MBD2 inh,Rin1 Abl conf,GFP quench-1,others
COc1ccccc1N=Nc1ccc(O)c2ncccc12,-15.0,8.7*,3.9,1.7,-8.8,4.9,12.3*,
Cc1ccc(-c2nnc(-n3ncc(C#N)c3N)c3ccccc23)cc1C,-4.0,9.3*,1.7,7.0,-1.1,-0.6,-1.2,
O=C(Nc1nnc([C@H]2C[C@H](O)[C@@H](CO)O2)s1)NC1CCCCC1,-1.5,0.3,-1.2,-6.5,3.5,·,·,
Cc1nc(Nc2cccc(O)c2)c2c3c(sc2n1)CCC3,-2.9,45.5*,5.8,-0.7,-1.9,44.7*,-1.4,GFP quench DR=>67.6
CCOC(=O)c1cnc(-n2[nH]c(C)cc2=O)[nH]c1=O,-2.4,14.1*,-1.5,18.8,-2.4,8.6*,7.8*,
O=C(CN1CCC(NC(=O)NC2CCCC2)CC1)Nc1ccc2c(c1)OCCO2,1.6,·,-1.6,·,7.5,·,·,
CCC1Nc2ncnc(N3CCc4ccccc4C3)c2N(Cc2ccc(Br)cc2)C1=O (stereo not drawn),·,4.7,·,·,·,·,·,
COc1cc(NC(=O)CNc2cccc(S(=O)(=O)N3CCCC3)c2)cc(OC)c1,-0.9,-1.3,-3.1,-0.9,0.8,·,·,
Brc1ccc(-c2csc(N3CCNCC3)n2)cc1,-1.9,·,4.3,·,-1.6,·,·,
COCCCNc1nc2ccccc2nc1NS(=O)(=O)c1cccs1,-0.5,14.3*,4.5,0.3,-3.6,-2.7,-0.2,
CCOC(=O)c1ccc(NC(=O)COc2ccccc2CNCCO)cc1,0.6,13.3*,1.0,-3.2,1.6,22.6*,-1.3,GFP quench DR=>67.5
OCCN(CCO)c1ncnc2c1sc1nc(N3CCOCC3)c3c(c12)CCCC3,6.5,10.8*,-1.2,5.5,7.9,8.3*,-0.6,
COC(=O)c1ccc(Cn2cnc3c(sc4nc(N5CCOCC5)c5c(c43)CCCC5)c2=O)o1,20.0,8.7*,3.4,6.9,0.5,7.1*,-1.3,
CN(Cc1ccccc1)C(=O)c1ccc(NC(=O)C2CCN(C(=O)OC(C)(C)C)CC2)cc1,1.0,1.1,-1.5,-0.7,-5.7,·,·,
CCc1ccc(NC(=O)CC2C(=O)N(c3ccc(C)cc3)C(=O)N2CCc2ccncc2)cc1 (stereo not drawn),5.0,0.7,3.3,-2.2,3.1,·,·,
CN[C@@H](C)C(=O)NC[C@H]1O[C@@H](n2cnc3c(N)ncnc32)[C@H](O)[C@@H]1O,-2.5,-2.5,-0.4,-0.3,-5.7,·,·,
O=C(Nc1ccnn1C1CCN(Cc2ccccc2OC(F)F)CC1)c1cccnc1,1.5,1.9,-2.8,5.7,-2.9,·,·,
Oc1ccc(C2=Nn3c(nnc3-c3ccco3)SC2)cc1O,-0.7,5.9*,4.3,22.2*,-0.5,3.9,16.9*,
O=C1NCC(O)=C1C=NC12CC3CC(CC(C3)C1)C2,-1.5,31.1*,-1.6,1.9,-6.6,22.6*,0.3,GFP quench DR=>67.5
NC(=O)c1ccc(SCC(=O)OCC(=O)N2CCN(C(=O)c3ccco3)CC2)c([N+](=O)[O-])c1,8.9,-0.9,-6.0,0.8,5.2,·,·,
CCOC(=O)C1CCN(C(=O)CCCn2nc(CC)n3c(cc4occc43)c2=O)CC1,1.1,0.1,-5.7,-5.9,1.2,·,·,
Cn1c(C(=O)N2CCN(c3ccccc3)CC2)cc2cc(Cl)ccc21,-0.8,-2.2,0.2,0.8,-2.8,·,·,
O=C1N(c2cccc(Cl)c2)C(c2ccc(Cl)cc2)N2CCCN12 (stereo not drawn),8.2,11.1*,2.5,-2.8,-0.6,17.8*,-1.9,GFP quench DR=>67.5
Cc1cccc(C=CC(=O)c2ccccc2)c1,-0.5,-0.8,3.0,-4.7,8.2,·,·,
CCOc1ccc(C(=O)OCC(=O)Nc2ccc(SC(F)F)cc2)cc1OCC,3.1,8.1*,-1.0,-3.9,1.8,-1.1,-0.5,
SMILES,UHRF1 binding,Rin1 Abl inh,LEDGF integ inh,TCR-CD3 inh,MBD2 inh,Rin1 Abl conf,GFP quench-1,others
Cc1ccc(C)c(S(=O)(=O)N2CCCOC2CNC(=O)C(=O)NCc2ccccn2)c1 (stereo not drawn),-2.3,2.2,1.4,-9.4,4.4,·,·,
Cc1nn(-c2ccccc2)c(C)c1C(=O)OCC(=O)N(C)c1ccccc1,2.5,9.0*,-8.3,-2.0,-3.6,2.3,-0.5,
CCc1ccc(CN2CCC(Oc3ccc(C(=O)N4CCCCC4)cc3)CC2)cc1,-2.2,10.1*,2.0,6.3,2.3,3.1,-1.6,
COc1ccc(OC)c(/C=N/NC(=O)c2cccc3ccccc23)c1,0.0,6.9*,2.3,3.6,0.8,-2.7,0.1,
CCN(CC)C(=O)CSc1nc(Cc2ccccc2)nc2ccccc12,2.9,24.3*,1.3,0.1,-2.1,21.4*,-0.8,GFP quench DR=>67.5
Cn1cnc2c1c(=O)n(Cc1ccc(F)cc1Cl)c(=O)n2C,-0.6,7.6*,-1.7,6.3,-4.1,4.9,1.1,
O=C(Cc1ccc(NC(=O)C2CCN(C(=O)CCc3ccccc3)CC2)cc1)Nc1ccc(C(=O)N2CCOCC2)cc1,-1.0,3.6,3.6,8.4,0.2,·,·,
CC1(C(=O)NCc2ccc(C(F)(F)F)cc2)CCN1Cc1cc2ccccc2o1 (stereo not drawn),0.1,9.0*,3.9,0.3,-10.3,-2.2,0.6,
[O-]C(=C(C(=S)Nc1cccc2ccccc12)[n+]1cccc(CO)c1)c1ccc(Cl)s1,-4.0,12.7*,-0.5,-0.5,-6.4,-0.3,0.0,
O=c1oc2ccccc2n1CCCCCn1c(=O)oc2ccccc21,5.3,4.8*,1.3,8.6,4.8,-1.2,-0.6,
COc1ccc(CCNc2cc(=O)[nH]c(N)n2)cc1,·,23.9*,·,·,·,52.2*,-0.9,GFP quench DR=>67.6;GFP quench-2=>67.5
Oc1ccc(/C=N/Nc2ncc(Br)cn2)c(O)c1,3.0,12.3*,-12.7,10.1,-1.7,9.9*,1.5,
COC(=O)[C@@H](Cc1ccccc1)NC(=O)[C@H]1O[C@@H](n2cnc3c(=O)[nH]c(N)nc32)[C@H](O)[C@@H]1O,-1.3,·,2.5,2.8,3.3,·,·,
CCc1cc(=O)oc2cc3occ(C)c3cc12,-7.9,10.9*,-1.8,4.0,-4.3,-1.8,1.6,
CN1CCN(C(=O)CSc2nc(-c3ccncc3)ccc2C#N)CC1,1.4,10.4*,1.1,-4.7,-2.2,17.2*,2.9,GFP quench DR=>67.5
CCc1nc2ccc(C(=O)NCc3ccc4c(c3)OCO4)cn2c1N(C)C(=O)Cc1ccccc1,-0.7,-1.5,-1.3,4.7,2.0,·,·,
CCc1c(C)sc(NC(=O)Cc2ccccc2C)c1C(=O)N1CCOCC1,3.9,1.3,0.0,-1.2,-4.7,·,·,
